Screens from PubChem BioAssay.
GSIS activator = GLuc luminescence reporter in INS-1E cells, primary screen for activators of glucose-dependent secretion of insulin. INS-1E GLuc reporter insulin secretion, 2-3 h. activation, % at 16.6 µM. hit rate 0.61% among 370,000. AID 743287;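 active means lowest replicate activation of at least 40%, so every replicate reaches that level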;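 further: 0% = median of neutral control wells and 100% = median of IBMX positive control wells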
PGC1a acetyl inh = modulators of PGC1a acetylation; hit rate 0.17% among 350,000; inhibition, % at 15.6 µM; U2OS PGC1a acetylation, AlphaScreen anti-acetyl-lysine; with virally co-expressed GCN5 acetyltransferase; AID 651687;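 active means every replicate shows inhibition of at least 40%; inconclusive means mean inhibition at least 40% but some replicate below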;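 further: 0% = neutral control wells and 100% = positive control wells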
ERAP1 HTS inh = ERAP1 (human) enzyme inhibition. inhibition, % at 10.7 µM. Q9NZ08. AID 652197. hit rate 0.15% among 340,000. recombinant ERAP1, Leu-AMC fluorescence, 60 min;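 active means mean replicate inhibition of at least 30%, or all replicates individually reaching that 30% level; inactive means mean below 30% and not every replicate reaching it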;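 further: 0% = neutral control wells and 100% = L-leucinethiol positive control wells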
Target sequence (Q9NZ08 whole entry, looked up): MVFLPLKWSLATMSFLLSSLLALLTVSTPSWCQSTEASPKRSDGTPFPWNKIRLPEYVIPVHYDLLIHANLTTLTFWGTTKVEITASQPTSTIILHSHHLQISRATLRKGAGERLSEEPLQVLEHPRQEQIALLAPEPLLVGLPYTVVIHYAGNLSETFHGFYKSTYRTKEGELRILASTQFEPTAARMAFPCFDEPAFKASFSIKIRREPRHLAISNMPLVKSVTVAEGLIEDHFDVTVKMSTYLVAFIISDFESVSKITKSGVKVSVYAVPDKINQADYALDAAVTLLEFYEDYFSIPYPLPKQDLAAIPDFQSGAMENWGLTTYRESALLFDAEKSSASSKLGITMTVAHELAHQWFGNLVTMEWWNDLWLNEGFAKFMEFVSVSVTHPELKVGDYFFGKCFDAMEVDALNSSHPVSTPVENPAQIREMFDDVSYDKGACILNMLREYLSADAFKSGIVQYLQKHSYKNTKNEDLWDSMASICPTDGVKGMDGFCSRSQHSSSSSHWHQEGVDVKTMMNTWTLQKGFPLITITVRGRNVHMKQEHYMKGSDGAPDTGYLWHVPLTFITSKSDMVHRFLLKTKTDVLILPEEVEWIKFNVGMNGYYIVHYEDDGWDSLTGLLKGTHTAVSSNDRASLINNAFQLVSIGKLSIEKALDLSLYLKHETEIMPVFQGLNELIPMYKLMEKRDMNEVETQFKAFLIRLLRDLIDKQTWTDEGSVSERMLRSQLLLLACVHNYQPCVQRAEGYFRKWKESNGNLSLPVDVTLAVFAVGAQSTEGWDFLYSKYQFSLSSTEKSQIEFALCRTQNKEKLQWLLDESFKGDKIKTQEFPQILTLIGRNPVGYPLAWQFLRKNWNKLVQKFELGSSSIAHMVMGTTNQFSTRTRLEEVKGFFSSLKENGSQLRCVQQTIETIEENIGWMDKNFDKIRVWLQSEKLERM
DENV2 CPE rescue = protects cells from dengue virus 2 cytopathic effect | DENV2-infected cells, cytopathic effect rescue, plate reader | hit rate 1.7% among 350,000 | CPE inhibition, % at 9.99 µM; in the data active means CPE inhibition above about 20%, passing the limit was not always enough; inconclusive means no clear call, values can overlap the other calls; tested in BHK-21 cells;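 further: 0% = median of neutral control wells and 100% = median of positive control wells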
rRNA inh HTS = inhibitors of bacterial rRNA selective over humanized ribosomes; E. coli WT GFP vs humanized-ribosome RFP mutants, fluorescence, 24 h; stronger effect = lower value; DMSO median 0, no signal -100; GFP signal change (wild-type ribosome), % (no concentration beside the values); hit rate 1.6% among 350,000; AID 720706;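 active means significant combined selectivity score with lowered wild-type GFP, culture density cut under 30%, mutant RFP and density less affected; inactive means any of these conditions unmet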
CaV13 ICDI inh = Disruptors of the CACNA1D IQ motif to Ca2+-dependent inactivation inhibitor domain association, primary screening, Förster resonance energy transfer in intact living …; HEK cells, CFP/YFP FRET ICDI-IQ, plate reader, 10 min; percent FRET-ratio fall versus neutral wells; inhibition, % at 12.3 µM; hit rate 0.098% among 340,000; AID 743397;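 active means mean replicate inhibition of at least 30% and at least 1% of replicates passing that level; inconclusive means only one of the two criteria is met; inactive means neither criterion is met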;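 further: 0% = median of the neutral control wells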
An asterisk follows results filed as active; ! = not confirmed by another sample. Only some compounds are listed: those with a hit (about 3.2% of all), similar ones and a draw of the others.

`Cc1cc(Cl)ccc1NC(=S)N1CCN(C(=O)c2ccco2)CC1` gave GSIS activator -1.7, PGC1a acetyl inh -7.4, ERAP1 HTS inh -0.5, DENV2 CPE rescue 8.3, rRNA inh HTS -37.1* and CaV13 ICDI inh -5.6.
`Oc1ccc(/C=C/c2cc(O)cc(O)c2)cc1` gave GSIS activator -7.2, PGC1a acetyl inh -18.6, ERAP1 HTS inh -1.1, DENV2 CPE rescue inconclusive and CaV13 ICDI inh -5.1.
For CCCCCc1cc(=O)oc2c(C(CCN(CC)CC)c3cc(OC)c(OC)c(OC)c3)c(OC)cc(OC)c12 (stereo not drawn) the results were GSIS activator 62.9*, ERAP1 HTS inh 0.5, DENV2 CPE rescue -10.2, rRNA inh HTS -32.9 and CaV13 ICDI inh -9.9.
Screening O=C(Nc1ccccc1)C1=C[C@H](c2csc3ccccc23)C[C@H](OCCCCO)O1 returned GSIS activator 2.7, PGC1a acetyl inh -4.1, ERAP1 HTS inh -0.4, DENV2 CPE rescue 20.2*!, rRNA inh HTS 0.9 and CaV13 ICDI inh -10.9.
Screening CC12CCC3c4cc(CN5CCOCC5)c(O)cc4CCC3C1CCC2=O (stereo not drawn) returned GSIS activator -7.3, PGC1a acetyl inh -7.4, ERAP1 HTS inh 3.3, DENV2 CPE rescue -5.8, rRNA inh HTS -7.8 and CaV13 ICDI inh -5.7.
CC12CCC3c4ccc(OCCCO)c([N+](=O)[O-])c4CCC3C1CCC2=O (stereo not drawn) was read as GSIS activator -2.0, ERAP1 HTS inh 0.8, DENV2 CPE rescue 43.4*, rRNA inh HTS -53.1 and CaV13 ICDI inh -3.7.
For CCOCC(=O)Nc1c(C(=O)Nc2ccc3c(c2)OCCO3)oc2ccccc12 the results were GSIS activator -15.5, PGC1a acetyl inh -15.3, ERAP1 HTS inh 0.9, DENV2 CPE rescue -6.5, rRNA inh HTS -25.0* and CaV13 ICDI inh 5.3.
Screening C[C@@H]1CN([C@@H](C)CO)C(=O)Cc2cc(NC(=O)Nc3ccc(F)cc3)ccc2O[C@@H]1CN(C)C(=O)Nc1ccccc1 returned GSIS activator 2.1, PGC1a acetyl inh -6.6, ERAP1 HTS inh 0.1, DENV2 CPE rescue inconclusive and rRNA inh HTS 3.6.
Screening CC1(C(=O)NS(=O)(=O)c2ccccc2Cl)CCN1C(=O)c1ccco1 (stereo not drawn) returned GSIS activator -4.5, PGC1a acetyl inh -2.6, ERAP1 HTS inh 4.6, DENV2 CPE rescue 22.3*, rRNA inh HTS 9.0 and CaV13 ICDI inh -4.5.
`COc1ccc(N(CC(=O)Nc2ccc(C)c(C)c2)S(=O)(=O)c2c(C)noc2C)cc1` gave GSIS activator -29.4, PGC1a acetyl inh 15.2, ERAP1 HTS inh 3.6, DENV2 CPE rescue 7.9, rRNA inh HTS -8.2 and CaV13 ICDI inh -2.4.
Cc1ccc(C23OCCN2CCn2nc4ccccc4c23)cc1 (stereo not drawn) was read as GSIS activator 5.5, PGC1a acetyl inh 1.5, DENV2 CPE rescue 73.6*, rRNA inh HTS -0.1 and CaV13 ICDI inh -9.1.
Screening Cc1cccc(-c2nc3ccccc3c3nncn23)c1 returned CaV13 ICDI inh -9.3.
COc1ccc(NC(=O)Nc2ccc3c(c2)CC(=O)N([C@@H](C)CO)C[C@@H](C)[C@@H](CN(C)S(=O)(=O)c2ccc(F)cc2)O3)cc1 was read as GSIS activator -6.6, PGC1a acetyl inh -1.7, ERAP1 HTS inh 0.8, DENV2 CPE rescue 29.3* and rRNA inh HTS 5.2.
COC(=O)c1ccc(Sc2ccccn2)c([N+](=O)[O-])c1 was read as GSIS activator 10.1, ERAP1 HTS inh -2.3, DENV2 CPE rescue 87.9*, rRNA inh HTS -1.1 and CaV13 ICDI inh -5.0.
Screening Cn1cnc(S(=O)(=O)N2C[C@H](O)COC[C@H]3O[C@H](CC(=O)NCc4cc(F)cc(F)c4)CC[C@@H]32)c1 returned GSIS activator 6.4, PGC1a acetyl inh -0.4, ERAP1 HTS inh -0.2, DENV2 CPE rescue -2.8 and rRNA inh HTS -0.1.
`O=C(NCc1ccccc1Cl)[C@H]1CCCN1C(=O)[C@H]1CCCN1C(=O)c1cccc2ccccc12` gave GSIS activator -30.8, DENV2 CPE rescue inconclusive, rRNA inh HTS -22.9* and CaV13 ICDI inh -5.3.
For Cn1ccsc1=NC(=O)c1cccc(OC(F)F)c1 the results were GSIS activator 9.1, PGC1a acetyl inh -1.0, ERAP1 HTS inh -2.3, DENV2 CPE rescue -2.3, rRNA inh HTS 2.2 and CaV13 ICDI inh -12.7.
Screening CC=Cc1ccc2n(c1=O)C[C@H]1[C@H](CO)[C@@H](C(=O)N3CCCCC3)N(Cc3ccccc3OC)[C@@H]21 (mixture of isomers) returned GSIS activator 0.8, ERAP1 HTS inh 2.9, DENV2 CPE rescue 0.9 and rRNA inh HTS -7.7.
`COc1ccccc1-c1cn(CC[C@H]2CC[C@H](NC(=O)C3CCC3)[C@@H](CO)O2)nn1` gave GSIS activator 4.9, PGC1a acetyl inh -0.9, ERAP1 HTS inh -1.0, DENV2 CPE rescue 6.9 and rRNA inh HTS 0.4.
For COc1ccc(CN(C)C[C@@H]2Oc3c(NS(=O)(=O)c4cccs4)cccc3C(=O)N([C@@H](C)CO)C[C@@H]2C)cc1 the results were GSIS activator 1.1, PGC1a acetyl inh 4.7, ERAP1 HTS inh 2.0, DENV2 CPE rescue 2.0 and rRNA inh HTS -4.1.
For Nc1ncnc2c1ncn2[C@@H]1O[C@H](C(=O)N[C@@H](CCc2ccccc2)C(=O)O)[C@@H](O)[C@H]1O the results were GSIS activator 7.7, ERAP1 HTS inh 3.0, DENV2 CPE rescue 27.8*, rRNA inh HTS 7.5 and CaV13 ICDI inh -3.5.
Cc1ccc(S(=O)(=O)NNC(=S)Nc2ccc(Cl)cc2)cc1 was read as GSIS activator 2.6, ERAP1 HTS inh 4.5, DENV2 CPE rescue 2.6, rRNA inh HTS -27.7* and CaV13 ICDI inh -2.4.
COc1ccc(S(=O)(=O)Nc2ccc3c(c2)CC(=O)N([C@@H](C)CO)C[C@@H](C)[C@H](CN(C)C(=O)NC(C)C)O3)cc1 was read as GSIS activator 15.6, PGC1a acetyl inh 3.8, ERAP1 HTS inh -0.1, DENV2 CPE rescue 35.4* and rRNA inh HTS 4.6.
COc1ccc2c3c(n(C)c2c1)[C@H](CO)N(C(=O)CN1CCOCC1)CC31CCN(C)CC1 was read as GSIS activator 27.1, PGC1a acetyl inh -3.8, DENV2 CPE rescue -0.3 and rRNA inh HTS 2.1.
For CNC[C@@H]1Oc2cc(C#Cc3ccc(OC)cc3)ccc2S(=O)(=O)N([C@H](C)CO)C[C@H]1C the results were GSIS activator 2.8, PGC1a acetyl inh -24.9, ERAP1 HTS inh 0.7, DENV2 CPE rescue -8.4 and rRNA inh HTS 5.0.
O=C(C[C@H]1C[C@H]2c3cc(NC(=O)Nc4ccc(C(F)(F)F)cc4)ccc3O[C@H]2[C@H](CO)O1)NCC1CC1 was read as GSIS activator 4.8, PGC1a acetyl inh 14.0, ERAP1 HTS inh -0.1, DENV2 CPE rescue -1.5 and rRNA inh HTS -1.0.
For O=C(CCCN1C(=O)/C(=C/c2cccs2)SC1=S)Nc1cccnc1 the results were GSIS activator 0.8, PGC1a acetyl inh 9.4, ERAP1 HTS inh -1.1, DENV2 CPE rescue 5.1, rRNA inh HTS 4.1 and CaV13 ICDI inh -2.1.
Screening O=C(Cc1ccccn1)NCC[C@H]1CC[C@@H](NC(=O)c2ccccc2F)[C@@H](CO)O1 returned GSIS activator 11.8, PGC1a acetyl inh 0.7, ERAP1 HTS inh 9.8, DENV2 CPE rescue 40.2* and rRNA inh HTS 1.7.
